# Data from PubChem BioAssay.
# Unmarked numbers belong to inactive results.
# Assay: forskolin-driven CRE-LacZ activity in PC12 – cell-based, CRE-LacZ reporter, forskolin-stimulated, primary screen (AID 1146);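 further: PC12 cells with 6xCRE LacZ reporter stimulated by forskolin 10 µM; beta-galactosidase reporter signal reflecting CREB driven transcription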
# Conditions: luminescence, 4.5 h, higher = more signal, called active from +8 up or from −8 down
row,SMILES,z-score
1,C=CCN1C(=O)[C@@]2(Cc3ccccc31)N=C(c1ccc(OCCCO)cc1)O[C@H]2c1ccccc1,-1.81
2,[N-]=[N+]=Nc1ccccc1[C@@H]1OC(c2ccc(OCCCO)cc2)=N[C@]1(CCS(=O)(=O)c1ccccc1)C(N)=O,-1.09
3,CN(C)C(=O)[C@@]1(CCS(=O)(=O)c2ccccc2)COC(c2ccc(OCCCO)cc2)=N1,-0.793
4,CCOC(=O)C[C@H]1[C@H](OC(=O)c2cc3ccccc3oc2=O)[C@@H](NC(=O)c2ccccc2)c2cc(OCCCO)ccc2N1C(=O)c1ccc2ccccc2n1,-0.539
5,C=CCOC(=O)[C@H]1[C@@H]2C(=O)O[C@@H](c3ccccc3)[C@@H](c3ccccc3)N2[C@@H](c2ccc(OCCOC(=O)[C@H]3C[C@H]4C(=O)N[C@@H](CCCCNC(C)=O)C(=O)N4[C@H]3c3cccc(OCCO)c3)cc2)[C@]12C(=O)Nc1ccccc12,-0.908
6,CC(C)C(CO)N1C(=O)[C@@H]2C3C(=O)OCCC/C=C\[C@H]3OC23C=CCN(CCN2CCOCC2)C(=O)[C@@H]13 (some centres undefined),-0.0271
7,O=C(NCCN1CCOCC1)C1N=C(c2ccc(OCCCO)cc2)N(c2ccccc2)O1 (centres undefined),0.552
8,COC(=O)[C@@]1(Cc2ccccc2)[C@H]2c3cc(C(=O)N4CCCC4)n(Cc4ccc(S(C)(=O)=O)cc4)c3C[C@H]2CN1C(=O)c1ccccc1,0.266
9,O=C1[C@@]23C=C(Br)[C@H](C[C@@H]2CCOC3)[C@@]12CO2,0.767
